The record followed here is PubChem BioAssay AID1508622 (National Center for Advancing Translational Sciences (NCATS), 2021).

Active and inactive are the calls of the source. Calls follow the shape of the dose curve; as a rule, active = well fitted activation curve with a large enough effect; inconclusive = small, poorly fitted or top-dose-only effect; inactive = no such curve, though single readings can be large or run the other way.
Potency is read from the fitted curve at half-maximal effect.

A short description of this assay: Confirmatory qHTS for Identification of Small Molecule Activators of Huntingtin-Antisense Promoter Activity. To be noted: HEK293 HTT-AS promoter firefly luciferase reporter, 24 h; series mostly up to 57.5 µM; activity change, positive = activation: at the top concentration. The method in brief:
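Plated reporter HEK293 cells (24 h) received library compounds at up to 57.5 uM final or 50 uM PTC124, incubated 24 h at 37C; firefly luciferase luminescence was then recorded with Dual-Glo reagent.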
On the technique in general: Quantitative high-throughput screening tests each substance at several concentrations.
Consider `CCC(=O)N1CCc2cc(S(=O)(=O)NCCC(=O)Nc3ccc(CC)cc3)ccc21`, for which the “activity change, positive = activation” value was -20.6% (inactive). For `Cc1ccccc1Cn1c(=O)n(Cc2ccco2)c(=O)c2oc3ccccc3c21`, the “activity change, positive = activation” value is -7.53% (inactive). Still for that read-out and setting: in the case of `CCOC(=O)C1CCCN(C(=O)Cn2c(=O)cc(C)c3c(C)nn(C)c32)C1` (centres undefined) it was -33.4% (inactive); in that of `COc1ccc2c(c1)CCc1c(C(=O)Nc3c(C)nn(Cc4ccccc4C)c3C)noc1-2`, -30.5% (inactive); in that of `COc1ccc(Cl)cc1C1CC(=O)Nc2cc3c(cc21)OCCO3` (centres undefined), -63.7% (inactive). Same read-out and setting: in the case of `Cn1cnc(S(=O)(=O)N2CCC(C(=O)Nc3ccc(Cl)c(C(F)(F)F)c3)CC2)c1` it was -54.1% (inactive). Regarding `C1=CCOCc2cc(ccc2OCCN2CCCC2)Nc2nccc(n2)-c2cccc(c2)OCC1`, the “activity change, positive = activation” value is -41.6% (inactive). As to `COc1ccc(CC(=O)Nc2ccc(-c3nc4ccccc4s3)cc2Cl)cc1OC`, the “activity change, positive = activation” value is -32.9% (inactive).

`CC(C)c1ccc(NC(=O)c2ccc(F)c(S(=O)(=O)N3CCCCCC3)c2)cc1`: the “activity change, positive = activation” value is -29.2% (inactive). On the same count and under the same terms, with `CN(CC(=O)Nc1ccc(OC(F)(F)F)cc1)S(=O)(=O)c1ccc2c(c1)CCC(=O)N2` the figure was -49.6% (inactive); with `CCS(=O)(=O)NCCc1sc2nc(-c3ccc(OC)cc3)nn2c1C`, -25.2% (inactive); with `Cc1nc(N2CCCC2)ncc1C(=O)Nc1ccc(OC(F)(F)F)cc1`, -33.4% (inactive). The same measure, in the same setting: in the case of `CCN1C(=O)c2ccccc2Sc2ccc(NC(=O)Nc3ccccc3OC)cc21` it was -26.7% (inactive).

Regarding `CCN(C(=O)CSc1nc(-c2ccccc2)no1)c1cccc(C)c1`, the “activity change, positive = activation” value is 14.2% (inactive). As to `COc1ccc(NC(=O)CN2CCCN(S(=O)(=O)c3ccc(Br)cc3)CC2)c(OC)c1`, the “activity change, positive = activation” value was -29.8% (inactive).

With `Cn1c(SCc2ccc(F)cc2)nc2ccc(C(=O)NCc3ccc(F)cc3)cc21`, the “activity change, positive = activation” value is -69.3% (inactive). Consider `COc1ccc(S(=O)(=O)N2CCC(c3nnnn3-c3ccccc3)CC2)cc1OC`, for which the “activity change, positive = activation” value was -44.4% (inactive). On to `COc1ccccc1NC(=O)CSc1oc(-c2ccccc2)nc1S(=O)(=O)c1ccccc1`, for which the “activity change, positive = activation” value was -21.1% (inactive).

Consider `CC(C)c1ccc(CNC(=O)c2ccc(N3CCCC3)c(NC(=O)NCc3ccccc3)c2)cc1`, for which the “activity change, positive = activation” value is -89.4% (inactive). Regarding `CCOc1ccc(C(=O)Nc2ccc(S(=O)(=O)N3CCCCC3c3cccnc3)cc2)cc1` (centres undefined), the “activity change, positive = activation” value was -70.1% (inactive).

In the case of `Cc1cccc(-n2nc(C)c(C(=O)Nc3cc(C)ccc3C)c2-n2cccc2)c1`, the “activity change, positive = activation” value was -22.1% (inactive).

`CCc1c(C)sc2c1CCN(Cc1ccccc1F)C2c1ccccc1` (centres undefined): the “activity change, positive = activation” value was -23.1% (inactive). With `O=C(CSc1nc(-c2cccc(F)c2)[nH]c1-c1ccccc1)Nc1ccc2c(c1)OCCO2`, the “activity change, positive = activation” value was -39% (inactive). Same read-out and setting: in the case of `Cc1oc(-c2ccc(Cl)cc2)nc1CN1CCCC(C(=O)NCCc2ccccc2)C1` (centres undefined) it was -92% (inactive). Consider `O=C(c1cccs1)N(Cc1cccnc1)c1nc2c(F)cc(F)cc2s1`, for which the “activity change, positive = activation” value was -58.2% (inactive). For `CC(=O)N1CCCc2cc(S(=O)(=O)N(C)CC(=O)Nc3cccc(Cl)c3C)ccc21`, the “activity change, positive = activation” value was -37.9% (inactive).

Turning to `CCOc1ccc(OC(=O)c2c(-c3ccccc3Cl)noc2C)cc1`, the “activity change, positive = activation” value is -27% (inactive).

For the compound `Cc1cc(F)ccc1NC(=O)C1CCCN(C(=O)c2cnn(-c3ccccc3)c2-n2cccc2)C1` (centres undefined), the “activity change, positive = activation” value was -38.7% (inactive). On the same count and under the same terms, in the case of `CC(C)C1C(=O)Nc2ccc(S(=O)(=O)NCc3ccc(Cl)cc3)cc21` (centres undefined) it was -66.1% (inactive); in that of `CCOC(=O)c1ccc(C#Cc2ccc3c(c2)C(C)(C)CCS3)nc1`, -25.9% (inactive); in that of `CCOC(=O)c1oc2c(c1C)-c1nn(Cc3ccc(Cl)cc3)cc1CC2`, -14.9% (inactive). For `Cc1ccc(NC(=O)C2CCCN2S(=O)(=O)c2cccc3nsnc23)cc1Cl` (centres undefined), the “activity change, positive = activation” value was -45.5% (inactive). The same measure, in the same setting: in the case of `Cc1cccc(NC(=O)Cn2c(=O)oc3cc(S(=O)(=O)N4CCCCCC4)ccc32)c1` it was -34% (inactive); in that of `CC=C1NC(=O)[C@H]2CSSCCC=C[C@H](CC(=O)N[C@H](C(C)C)C(=O)N2)OC(=O)[C@H](C(C)C)NC1=O`, -3.47% (inactive); in that of `COc1cccc(C(=O)N2c3cc(C)ccc3C(C)(c3ccccc3)CC2(C)C)c1` (centres undefined), -75.5% (inactive). Turning to `CC(=O)Nc1ccc(S(=O)(=O)Nc2cc(-c3cn4ccccc4n3)ccc2C)cc1`, the Potency is 10.7 µM (active). For `Cc1cccc(NC(=O)c2cnn(-c3ccccc3)c2-n2cccc2)c1C`, the “activity change, positive = activation” value was -33.2% (inactive).

With `CCOc1cc(CNCCSc2nnnn2-c2ccccc2)cc(Cl)c1OC`, the “activity change, positive = activation” value was -14.4% (inactive). Same read-out and setting: with `Cc1cccc(N2CCN(S(=O)(=O)c3ccc(F)c(C(=O)Nc4cccc(Cl)c4C)c3)CC2C)c1` (centres undefined) the figure was -17.7% (inactive).
